Assay results taken from ChEMBL document CHEMBL3988442, “University of Dundee, Small-Polar-MMV Screening Library” (2021).
Hit rate of the full screen: of about 66,000 compounds, about 960 (1.5%) showed an effect of 50% or more. Many of the other results were omitted from the sample, so strong results are more common in it than they were.

Test system: Trypanosoma brucei
Assay: Trypanosoma brucei 72 hour study
Type: functional, organism-based
Design: scale not given: in the data most compounds retested in dose-response had high values

COCCN1C(=O)[C@H]2CC[C@@H]1CN(S(=O)(=O)c1ccc(OC)cc1)C2
Percent Effect (30.3 µM, […]): -80.52%

Cc1cc(NCCN2CCNC2=O)nc2cc3c(cc12)CCC3
Percent Effect (30 µM, 30.03 µM): 101.3%

COc1cc(OC)c2nc(NCCN3CCNC3=O)cc(C)c2c1
Percent Effect (30 µM, 30.03 µM): 22.56%

COc1cc2nc(NCCN3CCNC3=O)cc(C)c2cc1OC
Percent Effect (30 µM, 30.03 µM): 57.38%

Cc1cc(NCCNS(C)(=O)=O)nc2cc3c(cc12)CCC3
Percent Effect (30 µM, 30.03 µM): 12.23%

Cc1cc(NCCS(C)(=O)=O)nc2cc3c(cc12)CCC3
Percent Effect (30 µM, 30.03 µM): 3.514%

COc1cc2nc(NCCNS(C)(=O)=O)cc(C)c2cc1OC
Percent Effect (30 µM, 30.03 µM): 21.73%

Cc1cc(C(=O)N2CCn3cc(CN4CCOCC4)nc3C2)no1.O=C(O)C(F)(F)F
Percent Effect (30.3 µM, […]): -304.6%

CN1CC(=O)N(c2ccsc2)CC12CCN(C(=O)CC1CCCC1)C2.O=C(O)C(F)(F)F (configuration not stated)
Percent Effect (30 µM, 30.03 µM): 8.203%

O=C(C[C@@H]1COC[C@H]2CN(C3CCCC3)C[C@@H]12)NCc1cccnc1.O=C(O)C(F)(F)F.O=C(O)C(F)(F)F
Percent Effect (30.3 µM, […]): 5.505%

Cc1noc(CN2CCC(Cc3ccc(F)cc3)CC2)n1
Percent Effect (30.3 µM, […]): -2.984%

CN(C)C(=O)N1C[C@@H]2CC[C@H](C1)N(Cc1nnc(C3CC3)o1)C2
Percent Effect (30 µM, 30.03 µM): -29.28%

Cc1cnccc1-c1cc(NCCO)nc2[nH]ccc12
Percent Effect (30 µM, 30.03 µM): -32%

Nc1cc(-c2cc(O)cc(C(=O)O)c2)c2cc[nH]c2n1
Percent Effect (30 µM, 30.03 µM): -9.984%

CCNCCOc1ccc(-c2cc(N)nc3[nH]ccc23)cc1
Percent Effect (30.3 µM, […]): 21.45%

CNc1cc(-c2ccc(COCCN)cc2)c2cc[nH]c2n1
Percent Effect (30 µM, 30.03 µM): -16.28%

CCCNCc1ccc(-c2cc(N)nc3[nH]ccc23)cc1
Percent Effect (30.3 µM, […]): 58.31%

CCCNCc1ccc(-c2ccnc3[nH]ccc23)cc1
Percent Effect (30.3 µM, […]): 63.66%

CC(C)N1CCC(c2nc3ccc(-c4ccnn4C)cn3n2)CC1.O=C(O)C(F)(F)F
Percent Effect (30.3 µM, […]): -11.51%

O=C(CC1CCCC1)N1CCC2(CCN2Cc2ccc(F)cc2)C1.O=C(O)C(F)(F)F (configuration not stated)
Percent Effect (30.3 µM, […]): -0.9298%

CCc1nnc(CN(C)CC2CCCCC2)o1
Percent Effect (30 µM, 30.03 µM): -20.72%

Cc1ccc(C(=O)N2CCc3ncnc(C)c3CC2)cn1
Percent Effect (30 µM, 30.03 µM): 1.33%

Cc1cnc(C(=O)N2CCc3ncnc(C)c3CC2)cn1
Percent Effect (30 µM, 30.03 µM): 54.93%

Cc1ncnc2c1CCN(C(=O)c1cnccn1)CC2
Percent Effect (30.3 µM, […]): 17.88%

CCNC(=O)N(C)C1CCN(Cc2ncc(C)c(OC)c2C)CC1
Percent Effect (10 µM): -34.27%

Cc1cc(C(=O)N2CCC3(CC2)CC(c2cccnc2)C(=O)N3)no1.O=C(O)C(F)(F)F (configuration not stated)
Percent Effect (30 µM, 30.03 µM): -44.38%

COc1ccc(CCN2CC(NCc3ncc[nH]3)CC2=O)cc1 (configuration not stated)
Percent Effect (30 µM, 30.03 µM): 64.92%

O=C1CC(NCc2ccccn2)CN1CCc1ccc(F)cc1 (configuration not stated)
Percent Effect (30 µM, 30.03 µM): 2.338%

O=C1CC(NCc2ccncc2)CN1CCc1cccc(Cl)c1 (configuration not stated)
Percent Effect (30 µM, 30.03 µM): -25.97%

Cc1ncc(CNC2CC(=O)N(CCc3ccc(F)cc3)C2)n1C (configuration not stated)
Percent Effect (30 µM, 30.03 µM): 23.38%

O=C1CC(NCc2ncc[nH]2)CN1CCc1cccc(Cl)c1 (configuration not stated)
Percent Effect (30 µM, 30.03 µM): 84.65%

Cc1nc[nH]c1CNC1CC(=O)N(CCc2cccc(Cl)c2)C1 (configuration not stated)
Percent Effect (30 µM, 30.03 µM): -48.22%

CCN1CCN(C(C)CNC(=O)Nc2nc3ccccc3s2)CC1 (configuration not stated)
Percent Effect (30.3 µM, […]): 21.11%

Fc1ccc(CN2CCc3ncnc(C4CC4)c3CC2)cc1.O=C(O)C(F)(F)F
Percent Effect (30 µM, 30.03 µM): -12.14%

Cc1ccc(O)c(-c2cc(NCCO)nc3[nH]ccc23)c1
Percent Effect (30 µM, 30.03 µM): -9.914%

CC(=O)N1[C@H](CN(C)C)C[C@@H]2CN(C(=O)c3occc3C)CC[C@@H]21.O=C(O)C(F)(F)F
Percent Effect (30.3 µM, […]): -4.239%

O=C(O)C(F)(F)F.O=S(=O)(C1CC1)N1CCO[C@H]2[C@@H](Oc3ncccc3F)CC[C@@H]21
Percent Effect (30.3 µM, […]): -15.89%

CC(C)c1cn(CC(=O)NC2CC(=O)N(CCc3ccccc3)C2)nn1 (configuration not stated)
Percent Effect (30.3 µM, […]): -9.844%

CCN(Cc1noc(CC(C)C)n1)Cc1ccccc1C(=O)O
Percent Effect (30.3 µM, […]): 12.17%

CCN(Cc1noc(CC(C)C)n1)Cc1ccccc1C
Percent Effect (30.3 µM, […]): 13.68%

CCN(Cc1noc(CC(C)C)n1)Cc1ccccc1Cl
Percent Effect (30.3 µM, […]): 100%

COc1cccc(CN2CCCC(c3nn(C)c4nccnc34)C2)c1.Cl (configuration not stated)
Percent Effect (30.3 µM, […]): -9.344%

Cc1cnc(CN2C[C@H]3C[C@H](Oc4ccccc4)C[C@H]3C2)cn1
Percent Effect (30.3 µM, […]): -12.87%

Cc1nc(COCc2cnc3n2CCN(C)C3C)cs1.O=C(O)C(F)(F)F (configuration not stated)
Percent Effect (30.3 µM, […]): 14.84%

Cc1nc(COCc2cnc3n2CCN(CC2CCC2)C3C)cs1.O=C(O)C(F)(F)F (configuration not stated)
Percent Effect (30 µM, 30.03 µM): 77.97%

Cc1nc(COCc2cnc3n2CCN(C2CCC2)C3C)cs1.O=C(O)C(F)(F)F (configuration not stated)
Percent Effect (30 µM, 30.03 µM): -3.887%

O=C(NCc1ccco1)[C@H]1C[C@@H]2CCN(c3cccc(F)c3)C[C@H]2O1.O=C(O)C(F)(F)F
Percent Effect (30.3 µM, […]): 0.588%
